Sampled rows, rich in hits. Any-hit rate of the full collection: about 5.2%.
EphB4 antag = antagonists of human EphB4-ephrin-B2 interaction. P54760. EphB4 LBD / TNYL-RAW-Alexa532 peptide, fluorescence polarization. inhibition, % at 7 µM. actives 0.15% (n = 97,000);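 active means inhibition above the screen-wide mean inhibition plus 3 SD, cut at about 15% in these data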;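 further: 0% = DMSO wells and 100% = excess unlabeled TNYL-RAW peptide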
Target sequence (P54760 whole entry, looked up, the tested form may be a part): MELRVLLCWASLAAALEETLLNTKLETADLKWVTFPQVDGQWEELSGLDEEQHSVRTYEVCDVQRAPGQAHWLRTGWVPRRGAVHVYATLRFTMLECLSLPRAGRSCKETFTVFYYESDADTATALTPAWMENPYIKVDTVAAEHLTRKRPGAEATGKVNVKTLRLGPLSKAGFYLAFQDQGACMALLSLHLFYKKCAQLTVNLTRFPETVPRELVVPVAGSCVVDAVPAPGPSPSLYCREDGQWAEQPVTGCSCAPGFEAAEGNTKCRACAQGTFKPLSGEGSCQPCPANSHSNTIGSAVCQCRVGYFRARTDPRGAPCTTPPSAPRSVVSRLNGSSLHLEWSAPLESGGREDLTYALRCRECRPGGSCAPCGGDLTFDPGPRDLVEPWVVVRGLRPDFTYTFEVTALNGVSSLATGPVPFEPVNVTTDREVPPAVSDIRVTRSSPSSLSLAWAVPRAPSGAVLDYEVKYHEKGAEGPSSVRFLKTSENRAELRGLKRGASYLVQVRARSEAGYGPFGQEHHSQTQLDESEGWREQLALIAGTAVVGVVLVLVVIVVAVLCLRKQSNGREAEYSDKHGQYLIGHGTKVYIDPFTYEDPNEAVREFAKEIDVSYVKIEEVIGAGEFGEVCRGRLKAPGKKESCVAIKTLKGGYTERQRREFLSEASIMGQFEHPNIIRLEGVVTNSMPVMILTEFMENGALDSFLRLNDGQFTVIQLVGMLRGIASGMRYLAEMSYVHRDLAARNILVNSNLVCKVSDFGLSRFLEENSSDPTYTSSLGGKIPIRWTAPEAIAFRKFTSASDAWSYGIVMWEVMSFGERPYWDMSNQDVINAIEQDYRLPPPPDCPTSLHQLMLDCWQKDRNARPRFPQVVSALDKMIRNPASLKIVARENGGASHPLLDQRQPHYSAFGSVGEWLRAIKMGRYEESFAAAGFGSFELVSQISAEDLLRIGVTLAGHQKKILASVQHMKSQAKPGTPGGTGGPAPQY
PostGolgi ctrl = inhibits growth of the yeast control strain; efflux-deficient yeast background strain, growth absorbance A615, 16 h; inhibition, % at 10 µM; actives 5% (n = 98,000); AID 738
PostGolgi yeast = growth inhibition of a yeast mutant, post-Golgi transport screen; post-Golgi transport phenotypic cell assay; inhibition, % at 10 µM; actives 0.9% (n = 98,000); AID 739;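 further: yeast cells grown in 1536-well plates; yeast grown about 18 h at 30C before absorbance read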
Candida biofilm = kills Candida albicans biofilms | AID 834 | actives 0.14% (n = 85,000) | inhibition, % at 6 µM | C. albicans biofilm + clotrimazole, Alamar Blue;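 active means inhibition above 20%; inactive means inhibition below 20%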;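 further: preformed 24 hr biofilms exposed to compound for 48 hr; 0% = biofilm without compound and 100% = blank killed by clotrimazole plus chlorhexidine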
Active calls of the source: *; · = no result shown. Unless noted, no stated cut-off is given here; in the data, active means inhibition above about 30%; inactive means the rest.

SMILES | EphB4 antag | PostGolgi ctrl | PostGolgi yeast | Candida biofilm
CCOc1ccc(Br)cc1S(=O)(=O)Nc1nc(CN2CCOCC2)nc2sc(C)c(C)c12 | -3 | 12 | -6 | 1
Cc1cc(C(=O)Cn2nnc(-c3ccc(Cl)cc3)n2)c(C)n1CC1CCCO1 (stereo not drawn) | 4 | 33* | 22 | -4
COc1ccccc1N1CCN(C(=O)c2oc3cc(C)c(C)cc3c2C)CC1 | -5 | 42* | -4 | -1
CCSC1=C(C#N)C(c2ccccc2Cl)CC(=O)N1 (stereo not drawn) | 0 | 15 | -2 | ·
CCN(CC)S(=O)(=O)c1ccc2oc(C(=O)NCC3COc4ccccc4O3)c(C)c2c1 (stereo not drawn) | · | 35* | -10 | 5
N=c1c(C(=O)NCc2ccco2)cc2c(=O)n3ccccc3nc2n1Cc1ccc(Cl)cc1 | 2 | 35* | 11 | 3
O=C(CCN1C(=O)c2ccccc2C1=O)N1CCC(c2ccccc2)C1 (stereo not drawn) | 1 | 32* | -23 | 4
CC(Sc1nnc2c(n1)C1(C)CCC2C1(C)C)C(=O)Nc1ccccc1 (stereo not drawn) | -3 | 13 | -1 | ·
CCn1ncc(/C=N/NS(=O)(=O)c2ccc(Cl)cc2)c1C | 4 | -3 | -2 | ·
C/C(=N\NC(=S)NC(C)C)c1ccc(-n2ccnc2)cc1 | 2 | -1 | 1 | 2
CN1CCN(c2ccc(Cl)cc2NC(=O)C2COc3ccccc3O2)CC1 (stereo not drawn) | · | 30* | -3 | 3
COc1cccc(-c2nn(C)c3sc(C(=O)Nc4ccc5c(c4)OCCO5)cc23)c1 | · | 37* | -2 | 7
Oc1ccc(-c2csc(-c3ccccc3)n2)cc1O | -1 | 59* | 1 | 7
N#Cc1nc(-c2cccs2)oc1NCc1ccccc1Cl | -1 | 17 | 0 | -5
COc1cc(C)ccc1OCCCCN1CC(C)OC(C)C1 (stereo not drawn) | -7 | 33* | 60* | 4
CC(C)(C)C(=O)NC(NC(=S)Nc1sc2c(c1C#N)CCCC2)C(Cl)(Cl)Cl (stereo not drawn) | -3 | 15 | -3 | ·
C=CCc1c(C)c(C#N)c2nc3ccccc3n2c1NCCN(C)C | -3 | 74* | 82* | 6
CCCOc1cc(N(CC)CC)ccc1/C=C(/C#N)c1nc2ccc(C)cc2[nH]1 | -7 | 17 | -3 | ·
CCOc1ccccc1OCCCC(=O)Nc1ccc(OC)nc1 | · | 0 | -8 | 4
O=C(COc1ccccc1)Nc1cccc(-c2nnc(-c3ccccc3)o2)c1 | · | · | · | 2
COC(=O)CSc1nc(N)c(C#N)c(C(C)C)c1C#N | 0 | 4 | -2 | 3
N#C/C(=C\c1ccc[nH]1)Sc1nc2ccccc2s1 | · | 16 | 11 | 2
O=C(c1cnccn1)N(c1ccccc1)C1(C(=O)NC2CCCCC2)CCCCC1 | -5 | 33* | 0 | -1
O=[N+]([O-])c1ccc(N/N=C/c2c[nH]c3ccccc23)c(S(=O)(=O)Nc2ccc(Cl)cc2)c1 | 5 | 24 | 86* | ·
COc1cc(/C=N/N=C(/N)c2nonc2N)cc(Br)c1OCc1cccc(C)c1 | -2 | 33* | -9 | 0
SMILES | EphB4 antag | PostGolgi ctrl | PostGolgi yeast | Candida biofilm
CCOC(=O)c1sc(N(Cc2ccccc2)C(=O)CSc2nnc(C3CC3)n2N)nc1C | · | 12 | -6 | 11
COc1ccc(Cn2c(SCc3ccccc3C)nc3cc(OC)c(OC)cc3c2=N)cc1 | 14 | 67* | -1 | ·
CCN(CCCNC(=O)CCc1nc(-c2ccc(C)cc2)no1)c1cccc(C)c1 | -1 | 36* | 8 | 6
O=C(Nc1ccc(S(=O)(=O)N2CCc3ccccc32)cc1)c1ccco1 | -3 | 44* | 6 | ·
c1ccc(OCc2nn3c(Cn4cnc5ccccc54)nnc3s2)cc1 | -3 | 42* | -5 | 9
CCCC(CCC)C(=O)Nc1c[nH]c(=O)[nH]c1=O | 5 | 20 | 4 | 1
O=C(Nc1ccc2c(c1)OCCO2)C1CCN(C(=O)c2ccccc2)CC1 | 7 | 31* | -5 | 9
CC(C)[C@@H]1CC[C@@H](C)c2c(-c3ccccc3)n[nH]c21 | 10 | 41* | 5 | ·
CC(=O)N1CCN(C(=O)Cn2c(=O)oc3ccccc32)CC1 | -8 | 9 | 0 | 8
CCOC(=O)C1=C(N)c2ccccc2CC1C(C)C (stereo not drawn) | 2 | 11 | -1 | 8
C(=N\n1cnnc1)/c1cn(Cc2ccccc2)c2ccccc12 | · | 16 | -2 | 7
CN(C)CCCC1(c2ccc(F)cc2)OCc2cc(C#N)ccc21 (stereo not drawn) | · | · | · | 4

High-throughput results deposited in PubChem by several laboratories.
